# According to PubChem BioAssay (Tox21):
# Records with an inconclusive call do not appear. Entries that show only a call come without a potency. Some structures have more than one record in an assay (separate samples or runs), and their calls can disagree. Active and inactive are the calls of the source. Unless noted, calls come from the whole dose curve.
# Target: Nuclear receptor ROR-gamma (Homo sapiens) (UniProt P51449)
# Assay: qHTS assay to identify small molecule antagonists of the retinoid-related orphan receptor gamma (ROR-gamma) signaling pathway (AID 1159521; active = well fitted inhibition curve with a large enough effect in the repeat runs; note: nearly all actives have a fitted effect of over 50% in size; note: potency is the fitted concentration of half-maximal effect)
# Conditions: Tet-on RORgamma CHO cells, RORE-luciferase, 16 h; series mostly up to 92.4 µM
# Outline: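 Tet-on RORγ CHO cells carrying a ROR response element–luciferase reporter were pretreated with compounds for 2 h, then induced with 1 uM (final) doxycycline hyclate for 16 h at 37 C. Antagonism was read as decreased ONE-Glo luminescence.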
row,SMILES,Potency
1,CN(N=O)c1ccccc1,inactive
2,Cc1ccc(N)cc1N,inactive
3,Nc1ccc(Br)cc1,inactive
4,OC(O)C(Cl)(Cl)Cl,inactive
5,CCCCN(CC)C(=O)SCCC,inactive
6,C=C(C)CCl,inactive
7,CN(C)CCO,inactive
8,O=c1[nH]c2ccccc2c(=O)o1,inactive
9,CC(C)OC(=O)Nc1ccccc1,inactive
10,CON(C)C(=O)Nc1ccc(Cl)c(Cl)c1,inactive
11,Nc1ccc(Oc2ccc(N)cc2)cc1,inactive
12,O=c1n(Cl)c(=O)n(Cl)c(=O)n1Cl,inactive
13,CCOP(OCC)OCC,inactive
14,Clc1ccc(Cl)cc1,inactive
15,CC(C)(C)OOC(=O)c1ccccc1,inactive
16,COc1ccc2c3c1O[C@H]1[C@@H](O)C=C[C@H]4[C@@H](C2)N(C)CC[C@@]341,60.1 µM (active) and inactive
17,CCCC1COC(Cn2cncn2)(c2ccc(Cl)cc2Cl)O1 (centres undefined),43.3 µM (active)
18,CC(=O)C=C(C)C,inactive

# Test system: not listed separately
# Assay: qHTS assay to identify small molecule agonists of the AP-1 signaling pathway - cell viability counter screen (AID 1159525); note: nearly all actives have a fitted effect of over 55% in size
# Conditions: ME-180 (cervical carcinoma) AP-1-bla cells viability, ATP luminescence, 5 h; series mostly up to 76.8 µM
# Outline: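 Same-well cytotoxicity counter screen of the Tox21 10K library in ME-180 cells. The readout is ATP-dependent luminescence after 5 h compound treatment. Data are normalised to DMSO and tetra n-octyl ammonium bromide controls.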
row,SMILES,Potency
1,[N-]=[N+]=[N-],inactive
2,Cc1[nH]c(=O)n(C(C)(C)C)c(=O)c1Cl,inactive
3,COC(=O)NC(=S)Nc1ccccc1NC(=S)NC(=O)OC,inactive
4,CCCCN(CCCC)SN(C)C(=O)Oc1cccc2c1OC(C)(C)C2,inactive
5,O=[N+]([O-])c1ccccc1,inactive
6,C=CC(N)=O,inactive
7,c1ccc2c(c1)Oc1ccccc1O2,inactive
8,c1ccc(-c2ccccc2)cc1,inactive
9,CCC12COCN1COC2,inactive
10,Clc1ccccc1Cl,inactive
11,CNC(=O)Oc1ccccc1OC(C)C,inactive
12,CC1OC(C)OC(C)O1 (centres undefined),inactive
13,CCCN(CCC)c1c([N+](=O)[O-])cc(C(F)(F)F)cc1[N+](=O)[O-],inactive
14,COP(N)(=O)SC (centres undefined),inactive
15,COC(=O)NS(=O)(=O)c1ccc(N)cc1,inactive
16,CN1C(=O)CN=C(c2ccccc2)c2cc(Cl)ccc21,inactive
17,CC(Oc1ccc(Cl)cc1Cl)C(=O)O (centres undefined),inactive
18,O=C1CCCN1,inactive

row,SMILES,Potency
1,CN(N=O)c1ccccc1,inactive
2,Cc1ccc(N)cc1N,inactive
3,Nc1ccc(Br)cc1,inactive
4,OC(O)C(Cl)(Cl)Cl,inactive
5,CCCCN(CC)C(=O)SCCC,inactive
6,C=C(C)CCl,inactive
7,CN(C)CCO,inactive
8,O=c1[nH]c2ccccc2c(=O)o1,inactive
9,CC(C)OC(=O)Nc1ccccc1,inactive
10,CON(C)C(=O)Nc1ccc(Cl)c(Cl)c1,inactive
11,Nc1ccc(Oc2ccc(N)cc2)cc1,inactive
12,O=c1n(Cl)c(=O)n(Cl)c(=O)n1Cl,inactive
13,CCOP(OCC)OCC,inactive
14,Clc1ccc(Cl)cc1,inactive
15,CC(C)(C)OOC(=O)c1ccccc1,inactive
16,COc1ccc2c3c1O[C@H]1[C@@H](O)C=C[C@H]4[C@@H](C2)N(C)CC[C@@]341,inactive
17,CCCC1COC(Cn2cncn2)(c2ccc(Cl)cc2Cl)O1 (centres undefined),inactive
18,CC(=O)C=C(C)C,inactive
